# Experimental data as given in ChEMBL document CHEMBL4513216, “Probing the Open Global Health Chemical Diversity Library for Multistage-Active Starting Points for Next-Generation Antimalarials” (ACS Infect Dis, 2020).
# About 8,600 (12%) of roughly 69,000 compounds showed an effect of 50% or more. For the sample, strong results were picked, then their nearest neighbours and some compounds at random.
# Test system: Plasmodium berghei
# Test: Screen against P. berghei liver stage (PbLuc), transformed with Luciferase, at 10uM
# Assay type: functional, HepG2
# Conditions: tested at 10 uM
row,Compound,INHIBITION
1,Cn1cc([C@@H]2CN(S(=O)(=O)c3ccccc3F)C[C@H]2N)c2ccncc21,18%
2,CCc1cc(-c2nccn2-c2ccccc2CN2CCOCC2)on1,-4.51%
3,COc1ccc(S(=O)(=O)NCc2cccnc2N(C)C)cc1F,58.2%
4,O=C(NCc1cnc2n1CCN(Cc1cccs1)C2)c1ccno1,12.2%
5,COc1ccc(C)cc1NC(=O)CNc1ccn(CC(N)=O)n1,-41.6%
6,Cc1nn(C)c(C)c1C1CCCN1Cc1nnc(C2CC2)n1C (configuration not stated),50.5%
7,CCc1nccn1C1CCCN(C(=O)c2ccc3c(c2)OCCO3)C1 (configuration not stated),52.5%
8,NC(=O)c1ccc(CN2CCCC(N3CCCCCC3)C2)cc1 (configuration not stated),22%
9,CCc1nc(CN2CCCN(C(=O)COC)CC2)cs1,-61.4%
10,Cn1cc(CNC2CCC(O)CC2)c(-c2cc3ccccc3o2)n1 (configuration not stated),72.1%
11,Cn1ncc(NC(=O)Cn2cc(-c3ccc(F)cn3)cn2)n1,77.9%
12,CS(=O)(=O)N1C[C@@H]2COC[C@]2(COCC(=O)N2CCCC2)C1,28.5%
13,O=C(C[S+]([O-])Cc1ccc(F)cc1Cl)NC1CCCC1 (configuration not stated),66.7%
14,Cc1nonc1OCCNC(=O)COc1ccc(Cl)cc1Cl,7.38%
15,CSc1ccc(C(CNC(=O)C2CC2)N2CCc3sccc3C2)cc1 (configuration not stated),19.7%
16,CN(C)c1cccc(C(=O)N2CCCc3cc(OC(F)(F)F)ccc32)c1,43.4%
17,CC(C)N(Cc1cccnc1)C(=O)CNc1ccc(C#N)cc1,-21%
18,CCc1nc(C2CCCN(C(=O)c3cccnc3O)C2)no1 (configuration not stated),9.14%
19,CCC(CO)N(Cc1cccnc1)C(=O)c1ccoc1C (configuration not stated),3.13%
20,CC(=O)OC1CN(c2nc3c(Cl)cccc3s2)C1,-56.7%
21,Cc1cc(C(NC(=O)CNS(C)(=O)=O)C(C)C)c(C)s1 (configuration not stated),22.3%
22,c1cnc(N2CCC3(CCN(CC4CCOC4)CC3)C2)nc1 (configuration not stated),-10.2%

row,Compound,INHIBITION
1,CC(C)(C)OC(=O)N1CCC(C(=O)NCc2cc3ccccc3[nH]2)C1 (configuration not stated),-8.4%
2,O=C(CCc1ccccc1)NCC1CCN(Cc2cccs2)CC1,51.9%
3,CCn1ccnc1CN1CCN(Cc2cnc(C)cn2)CC1C (configuration not stated),13.2%
4,COC(=O)c1ccc(N2CCN(C(=O)c3ccncc3)C(C)C2)cc1 (configuration not stated),27.1%
5,Cc1cccc(CN2CCC3(CC2)NC(=O)CC3c2ccccc2)n1 (configuration not stated),37.1%
6,CN(C)c1cc(C(=O)N2CCCC2)ccn1,-4.567%
7,NCC(=O)N1CCCC1c1ccc(C(=O)NCc2ccoc2)s1 (configuration not stated),64.5%
8,O=C(N1CCOCC1)N1CCc2ncnc(NC3CC3)c2CC1,26.8%
9,CCN1CCC2(CN(C(C)=O)CC23CCN(CC2CC2)CC3)C1=O (configuration not stated),-23.3%
10,CN(CCC(F)(F)F)C(=O)c1nc(S(C)(=O)=O)n2ccccc12,12.6%
11,CCOCCSc1nnc(-c2cn(CC)nc2OCC)n1C,1.95%
12,O=C(O)C1(n2ccnc2)CCN(Cc2cc3ccccc3o2)CC1,30.9%
13,CCc1nn(C)c2[nH]nc(NC(=O)c3cccnc3NC(C)C)c12,36.3%
14,CCC[C@H]1CN(Cc2ccc(N(C)C)nc2)C[C@@H]1NC(=O)CSC,33.1%
15,CCN(C)c1ccc(C(=O)NCCCc2ccccn2)cn1,-17.9%
16,CC(C)NC(=O)c1nc(Cn2c(C(F)(F)F)nc3ccccc32)no1,43.9%
17,Cc1cnn(CC2CN(Cc3nc4ccccc4s3)CCO2)c1 (configuration not stated),74.4%
18,CN(C1CCCN(c2ccccn2)C1)S(=O)(=O)N1CCOCC1 (configuration not stated),17.85%
19,c1ccc(COCC2CN(Cc3ccsc3)Cc3nccn3C2)nc1 (configuration not stated),76.5%
20,Cn1ccc(C(=O)N2CCN(CC(O)C(C)(C)C)CC2)cc1=O (configuration not stated),25.6%
21,Cc1cc(C)n(CC2CCN(CC(O)Cn3cccn3)CC2)n1 (configuration not stated),-12.2%
22,CCc1cc(N(C)Cc2ccncn2)n2nc(C)c(C)c2n1,42.3%

row,Compound,INHIBITION
1,CCCN1CCC(CNC(=O)N2CCCC2c2c(C)n[nH]c2C)CC1 (configuration not stated),24.3%
2,CC(O)c1cnn(-c2ccccc2)c1 (configuration not stated),-6.04%
3,O=S(=O)(c1ccccc1)N1C[C@@H]2CCCCN(Cc3cccs3)[C@@H]2C1,11.8%
4,Cn1ccnc1CN1CCN(c2ccc(C#N)cc2F)CC1,53.3%
5,Cc1cc(C)n(CC2CN(Cc3nc(-c4ccco4)no3)CCO2)n1 (configuration not stated),36.4%
6,O=c1cccnn1CC1CN(CC2CCCC2)Cc2nccn2C1 (configuration not stated),-23.1%
7,Cc1noc2ncc(C(=O)N3CCCC(n4cccn4)C3)cc12 (configuration not stated),27.8%
8,NCc1cccc(-c2cccnc2C(=O)NCCN2CCCC2)c1,-8.58%
9,CN1CCN(c2cnn(CCn3cccn3)c(=O)c2)CC1,57.3%
10,O=S(=O)(NCCCn1cncn1)c1ccc2c(c1)CCO2,44.9%
11,COc1cccc([C@H]2CN(C(C)=O)[C@@H]3CCN(Cc4ccsc4)C[C@H]23)c1,63.4%
12,O=S1(=O)NCC2(CCN(Cc3ccc(Cl)s3)C2)Oc2ncccc21 (configuration not stated),30%
13,Cc1nnc(N2CCNCC2)c(C(N)=O)c1C,41.5%
14,CN(c1ccncn1)C1CC2(CCN(C(=O)c3cncs3)C2)C1 (configuration not stated),32.3%
15,Nc1c(N2CCCCC2)ncnc1N1CCOCC1,10.5%
16,Cc1ccsc1CN(C)Cn1nccc1-c1cccnc1,5.79%
17,Nc1cc(C(=O)N2CCC3(CC2)Nc2ccccc2NC3=O)ccn1,-31.5%
18,CC(=O)N1CCC2(CC1)C(=O)N(CC1CC1)c1ccccc12,1.56%
19,Cc1csc(NC(=O)CN2CCc3c(nc(C4CC4)n3C)C2)n1,67.4%
20,CCN(Cc1ccncc1)S(C)(=O)=O,14.3%
21,O=C(c1ccnnc1)N1CC[C@H]2C[C@H](c3ccncn3)O[C@@H]2C1,25.2%
22,Cc1cc(C(=O)N2CCC(CCC(=O)NCCN(C)C)CC2)ccc1O,-21.9%

row,Compound,INHIBITION
1,CN(C)[C@@H]1CCN(C(=O)Cc2cccs2)[C@H]1Cc1ccncc1,74.2%
2,Cc1cc(C)nc(C2CCCN2c2ccnc(C)n2)n1 (configuration not stated),7.52%
3,CN(C)[C@H]1CCCCN(Cc2cnc(NCc3ccccc3)nc2)C1,57.5%
4,CS(=O)(=O)N1CCC2(CC1)CC(NCc1ccco1)c1ccccc12 (configuration not stated),66.6%
5,COC1CCN(c2ccc(F)cc2CN(C)C(=O)c2cc[nH]n2)CC1,-74.8%
6,CN1CC(C(=O)N2CCC(Oc3ccccc3Cl)CC2)CC1=O (configuration not stated),35.5%
7,COCCC(=O)N1CCC(C(=O)c2cc(C)cnc2N)CC1,-26.2%
8,COC(=O)C(NC(=O)C1CC1)c1cc(F)ccc1F (configuration not stated),29.4%
9,CC(=O)c1ccc(S(=O)(=O)NCc2cccnc2N(C)C)cc1,66.7%
10,Cc1cnc(N2CCCC3(CCN(Cc4csc(C)n4)C3=O)C2)nc1 (configuration not stated),-49.8%
11,CCc1cc(N2CCC(n3cc(C(=O)NCC(C)C)nn3)CC2)ncn1,71.4%
12,CNC(=O)[C@H]1C[C@@H]2CN(C(=O)c3ccncc3)C[C@@H]2N1S(C)(=O)=O,20.4%
13,CCc1nccc(CN2CCC(CNC(=O)C3CCC(C)CC3)C2)n1 (configuration not stated),7.43%
14,Cc1cccc(CN2C[C@@H]3COC[C@]3(CNC(=O)c3ccsc3)C2)n1,39.8%
15,COC1COC2(CCN(C(=O)c3cscn3)CC2)C1 (configuration not stated),53.9%
16,Fc1cnc(N2CCCC3(CN(Cc4ccccc4)CCO3)C2)nc1 (configuration not stated),-15.3%
17,CCC[C@@H]1CN(Cc2ccc(N(C)C)nc2)C[C@H]1N(C)C,36.5%
18,COc1ccc(OCC2CCCN(c3nc(CO)cs3)C2)cc1 (configuration not stated),-3.43%
19,COCCN1CCc2ccccc2NCCC1=O,16.9%
20,CCCC(=O)N1CCOC2(COCCN(CC(=O)NC)C2)C1 (configuration not stated),3.25%
21,Cn1ccnc1CN1CCN(CC(O)c2cc(F)ccc2F)CC1 (configuration not stated),21.5%
22,Cc1ccc(C)c(CN2CCOC(c3noc(C)n3)C2)c1 (configuration not stated),8.53%

row,Compound,INHIBITION
1,CC(C)c1nsc(N2CCOCC2)n1,7.3%
2,Cc1noc(C)c1CC(=O)N1CCc2sccc2C1,19.2%
3,O=C(c1ccc[nH]1)N1CCO[C@]2(CCC[C@@H]2COc2cccnc2)C1,-34.7%
4,CC(C)n1ncc2cc(NC(=O)N3CCSCC3)cnc21,11.2%
5,CN1CCCN(C(=O)c2cc(-c3cc[nH]n3)n3ccccc23)CC1,47.5%
6,CC(C)c1ncc2c(n1)CN(Cc1nc(-c3ccccn3)no1)CC2,28.8%
7,CN1CCc2nnc(C3CCCN3S(=O)(=O)c3ccc(F)cc3)n2CC1 (configuration not stated),-9.08%
8,Cc1cc(C)cc(OCCNC(=O)C(C)Sc2nncn2C)c1 (configuration not stated),53.6%
9,O=S(=O)(c1cccnc1)N1CCN(Cc2nc(-c3ccco3)cs2)CC1,33.4%
10,CN(CCNC(=O)Nc1cnn(C)c1)Cc1ccc(F)cc1,49.3%
11,CC1COCCN1C(=O)NCCCn1ccnc1 (configuration not stated),24.8%
12,NC(=O)NC(=O)CCn1ccc(-c2ccc(F)cc2)n1,16.2%
13,O=C1CCNc2cc3c(cc2CN1CC1CC1)OCO3,13.1%
14,CN1CCN(C(=O)c2nnc3ccc(Cl)cc3n2)CC1,1.04%
15,CC(C)n1nc(Cn2cccn2)c2c1CN(C1CCOCC1)C2,-33%
16,Cc1cnn(CC(=O)N2CCCN(c3nc(C)cs3)CC2)c1,35.9%
17,CN1CCN(c2ccc(NC(=O)c3cccs3)c(C(F)(F)F)c2)CC1,-29%
18,CCCc1cc(C(=O)N2C[C@H]3CC=C(C)C[C@H]3C2)ccn1,6.66%
19,C1CCN(CCO[C@@H]2CC[C@H]3[C@H]2OCCN3CC2CCOCC2)C1,34.4%
